What all share (type): functional
Test [1] has as its system Plasmodium falciparum. The experiment in a line: GSK_TCMDC: Inhibition of Plasmodium falciparum 3D7 in whole red blood cells, using parasite LDH activity as an index of growth. Test compounds present at 2uM.
For test [2], the system named is Plasmodium falciparum. Put plainly: GSK_TCMDC: Inhibition of Plasmodium falciparum Dd2 in whole red blood cells, using parasite LDH activity as an index of growth. Test compounds present at 2uM.
In another test the test system is HepG2. Put plainly: GSK_TCMDC: Percent inhibition of human HepG2 cell line. Test compounds present at 10uM.

Usually Inhibition stands for the drop in the measured response relative to a control, in per cent. A high value points to a response far below the control. As to `O=C(Nc1ccc(C(F)(F)F)cc1)NC1CCN(c2ccnc3cc(Cl)ccc23)CC1.O=C(O)C(F)(F)F`, the results for the Inhibition in the test on Plasmodium falciparum [1], with Plasmodium falciparum [2] and with HepG2 were 100%, 74% and 22%, respectively.
On to `O=C(NCc1ccc(Cl)c(Cl)c1)c1cc(CNC2CCNCC2)ccc1O`, for which the Inhibition is reported as 82% in the test on Plasmodium falciparum [1], 2% in the test on Plasmodium falciparum [2] and 2% in the test with HepG2.
As for `CCC(C)(C)n1c(C)cc2c3c(N)nc(N)nc3ccc21`, the Inhibition with Plasmodium falciparum [1] came to 97%; in the test with Plasmodium falciparum [2], 85%; in the test with HepG2, 69%.
For the compound `COc1ccc2nccc([C@@H](O)CN3CCC(NCc4cc5cccc6c5n(c4=O)CCC6)CC3)c2c1.O=C(O)C(=O)O`, the results for the Inhibition in the test on Plasmodium falciparum [1], in the test on Plasmodium falciparum [2] and with HepG2 were 98%, 97% and 33%, respectively.
For the compound `COC(=O)c1ccc2c(c1)nc(Nc1cccc(F)c1)n2CC(O)c1ccccn1` (centres undefined), the Inhibition was 99% in the test with Plasmodium falciparum [1], 96% in the test with Plasmodium falciparum [2] and 0% with HepG2.
Regarding `COc1ccc2nccc([C@@H](O)CN3CCC(NCc4ccc5c(n4)NC(=O)CS5)C(F)C3)c2c1.Cl` (some centres undefined), the results for the Inhibition in the test with Plasmodium falciparum [1], in the test on Plasmodium falciparum [2] and in the test on HepG2 were 89%, 88% and 5%, respectively.
On to `CCN1CCN(Cc2ccc(NC(=O)c3cc4ccc5cccnc5c4[nH]3)cc2)CC1`, for which the Inhibition in the test with Plasmodium falciparum [1] is reported as 100%; with Plasmodium falciparum [2], 97%; with HepG2 it was 0%.
The corresponding values for `O=C(/C=C/c1ccc(Cl)c(Cl)c1)NCCCCCN1CCC(NC(=O)Nc2ccc(F)cc2F)CC1` are 100%, 23% and 14%.
The matching figures for `O=C(NCc1cc2c(cc1Cl)OCO2)c1ccc(CNC2CCN(Cc3ccccc3)CC2)cc1.O=C(O)C(F)(F)F`: 100%, 47% and 11%.
On to `COc1ccc(Cl)cc1NC(=O)Nc1ccc2c(c1)CCN(C1CCC1)CC2.Cl`, for which the Inhibition with Plasmodium falciparum [1] was 98%; with Plasmodium falciparum [2], 19%; in the test on HepG2 it was 38%.
Consider `O=C(NCCCCN1CCC(C(c2ccccc2)c2ccccc2)CC1)c1ccc(NC(=O)c2ccc(Cl)cc2)cc1`, for which the values for the Inhibition in the test on Plasmodium falciparum [1], in the test on Plasmodium falciparum [2] and in the test with HepG2 were 100%, 47% and 12%, respectively.
The matching figures for `CCCCOC(=O)C1=C(C)NC2=C(C(=O)CCC2)C1c1ccc(OC)c(Br)c1` (centres undefined): 93%, 87% and 5%.
Consider `O=C(Nc1cccc(-c2nn3ccccc3c2-c2ccnc(Nc3ccccc3)n2)c1)c1cc(F)ccc1F`, for which the Inhibition in the test with Plasmodium falciparum [1] is reported as 98%; in the test on Plasmodium falciparum [2] it was 75%; with HepG2, 8%.
The matching figures for `CC(C)CCNC(=O)C1Cc2c([nH]c3ccc(Br)cc23)C2(CCN(CCc3ccccc3)CC2)N1` (centres undefined): 100%, 61% and 25%.
On to `COc1cc2nc(C)nc(Nc3ccc(Cc4ccccc4)cc3)c2cc1OC.Cl`, for which the Inhibition in the test with Plasmodium falciparum [1] was 100%; in the test with Plasmodium falciparum [2] it was 99%; in the test with HepG2 it was 16%.
For `CC(C)S(=O)(=O)N1CCN(Cc2ccc3c(c2)nc(NC(=O)c2ccsc2)n3C[C@H](O)c2ccccc2)CC1`, the Inhibition with Plasmodium falciparum [1] stood at 91%; in the test on Plasmodium falciparum [2], 72%; in the test on HepG2, 56%.
Take `CCCCn1c(N)c(N(Cc2ccco2)C(=O)C=Cc2cc(OC)c3c(c2)OCCO3)c(O)nc1=O`: the results for the Inhibition in the test with Plasmodium falciparum [1], in the test with Plasmodium falciparum [2] and in the test on HepG2 were 85%, 94% and 4%, respectively.
With `C=CCc1cc(OC)ccc1OCCCOc1c(C)nc(N)nc1N.Cl`, the Inhibition in the test with Plasmodium falciparum [1] is listed as 92%; in the test with Plasmodium falciparum [2], 97%; in the test on HepG2, 67%.
With `COc1cccc(-c2nn(C)c3sc(C(=O)NCCN4CCN(c5ccccc5F)CC4)cc23)c1`, the Inhibition stood at 85% in the test on Plasmodium falciparum [1], 40% in the test with Plasmodium falciparum [2] and 9% in the test on HepG2.
Consider `CCCC[C@H](NC(=O)OC(C)(C)C)C(=O)Nc1ccc(Cc2ccc(NC(=O)[C@H](CCCC)NC(=O)OC(C)(C)C)cc2)cc1`, for which the Inhibition with Plasmodium falciparum [1] is listed as 95%; in the test on Plasmodium falciparum [2], 71%; with HepG2, 5%.
The corresponding values for `Cc1ccc(F)c(OCC2CCN(c3ccc(C(=O)NC4CC4)cn3)CC2)c1` are 94%, 95% and 4%.
Regarding `O=C(Nc1nc(-c2cc(F)ccc2F)cs1)c1cncc(Br)c1`, the figures for the Inhibition in the test on Plasmodium falciparum [1], in the test on Plasmodium falciparum [2] and in the test with HepG2 were 85%, 3% and 16%, respectively.
`CC(C)N1CCN(C(=O)c2ccc(CNCCCN3CCN(c4cccc(Cl)c4Cl)CC3)o2)CC1.Cl`: the Inhibition with Plasmodium falciparum [1] turned out to be 98%; in the test with Plasmodium falciparum [2] it was 36%; in the test on HepG2, 41%.
On to `O=C(NC1CCCCC1)N(Cc1ccccc1-c1ccc(CNCCc2ccccc2)cc1)C1CCN(Cc2ccccc2)CC1.O=C(O)C(F)(F)F`, for which the Inhibition with Plasmodium falciparum [1] is given as 90%; in the test on Plasmodium falciparum [2], 92%; in the test with HepG2 it was 96%.
For the compound `CC(C)CNCc1ccc(-c2ccc(CNC3CCN(Cc4ccccc4)CC3)cc2)cc1.O=C(O)C(F)(F)F`, the Inhibition in the test with Plasmodium falciparum [1] was 100%; in the test with Plasmodium falciparum [2], 96%; with HepG2 it was 16%.
With `OCCCCCCNc1ccnc2[nH]c3ccc(I)cc3c12`, the Inhibition in the test on Plasmodium falciparum [1] worked out at 100%; in the test on Plasmodium falciparum [2], 61%; in the test on HepG2, 27%.
With `Oc1cccc(-c2nc(-c3cccc(I)c3)c(-c3ccc(-c4nc(-c5cccc(O)c5)[nH]c4-c4cccc(I)c4)cc3)[nH]2)c1`, the Inhibition came out at 96% with Plasmodium falciparum [1], 66% in the test on Plasmodium falciparum [2] and 0% in the test on HepG2.
The corresponding values for `O=C(Nc1cccc([N+](=O)[O-])c1)Nc1ccc(Cl)c(C(F)(F)F)c1` are 96%, 87% and 15%.

These data come from ChEMBL document CHEMBL1157539, “Thousands of chemical starting points for antimalarial lead identification” (Nature, 2010).
